Results from PubChem BioAssay.

experiment: growth of efflux-deficient E. coli DRC39 – strain DRC39, OD650, 48 h, E. coli filamentation inducers, primary screen (AID 1179);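 also: screen aims at cell division blockers that make cells filament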; details: E. coli DRC39 delta-acrAB growth, higher = more signal, called active from +8 up or from −8 down

z-score, inactive:
O=C1OCCC/C=C\[C@H]2OC34C=CCN(Cc5ccccc5)C(=O)[C@H]3N(CCCCCO)C(=O)[C@@H]4C12 (stereo partly drawn) 0.775
CO[C@H]1O[C@H](CO)[C@@H](OC(=O)Nc2ccc(C(F)(F)F)cc2)[C@H](OC(=O)Nc2ccccc2-c2ccccc2)[C@H]1OC(=O)Nc1ccccc1-c1ccccc1 -1.25
COCCOC(=O)N1C(=O)[C@@]2(c3cc(C#CCCO)ccc31)[C@H](C(=O)N1CCN(c3ncccn3)CC1)[C@H]1C(=O)O[C@H](c3ccccc3)[C@H](c3ccccc3)N1[C@@H]2c1ccc(O)cc1 1.6
[N-]=[N+]=NCc1ccccc1[C@H]1OC(c2ccc(OCCCO)cc2)=N[C@@]1(Cc1ccccc1)C(=O)N1CCOCC1 -1
C=CCC(OC(C)=O)[C@@H]1[C@@H](N(Cc2ccc(-c3ccccc3)cc2)C(=O)c2ccc(C)cc2)c2cc(OCCCO)ccc2N1C(=O)c1ccc2ccccc2c1 (stereo partly drawn) 0.67
CCCCC(O)C1C=CC2C(=O)N(C)C(=O)C2N1Nc1ccccc1 (stereo not drawn) -0.618
COCCOC(=O)N1C(=O)[C@@]2(c3cc(C#CCC(C(=O)OC)C(=O)OC)ccc31)[C@H](C(=O)N1CCCCCCC1)[C@H]1C(=O)O[C@H](c3ccccc3)[C@H](c3ccccc3)N1[C@@H]2c1ccccc1OCCO -1.29
COC(=O)[C@@]1(Cc2ccccc2)[C@H]2c3cc(C(=O)N4CCCC4)n(Cc4ccc(C(F)(F)F)nc4)c3C[C@H]2CN1C(=O)c1ccccc1 -0.815
